Assay results published in PubChem BioAssay AID1159580 (chemical genetic matrix, 2015).
Values joined by “and” are separate entries in the source; they are usually repeats but may differ in a detail not shown here. Equal values may be shown once. The campaign covered roughly 5,500 compounds. About 2,000 (36%) were called active. Another 18% or so got no clear call; they are omitted. No stated cut-off is given here; in the data, active means normalized growth mostly below about 0.91 (no sharp cut-off); inconclusive means no clear call, values can overlap the other calls; inactive means mostly above about 0.92. The list shows a part of the results.

Experiment: chemical genetic growth profiling, strain panel (AID 1159580);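 further: tested at 20 µM; growth read once vehicle control cultures reached saturation at 30 °C; 1 = growth at the plate median or of vehicle wells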
Conditions: growth OD
[1] = S. cerevisiae deletion strains, locus YAL013W, strain DEP1, stronger effect = lower value
[2] = S. cerevisiae deletion strains, locus YBR229C, strain ROT2, stronger effect = lower value
[3] = S. cerevisiae deletion strains, locus YDL101C, strain DUN1, stronger effect = lower value
[4] = S. cerevisiae deletion strains, locus YDR150W, strain NUM1, stronger effect = lower value
[5] = S. cerevisiae deletion strains, locus YEL061C, strain CIN8, stronger effect = lower value
[6] = S. cerevisiae deletion strains, locus YGR052W, strain FMP48, stronger effect = lower value
[7] = S. cerevisiae deletion strains, locus YGR078C, strain PAC10, stronger effect = lower value
[8] = S. cerevisiae deletion strains, locus YGR229C, strain SMI1, stronger effect = lower value
[9] = S. cerevisiae deletion strains, locus YHR030C, strain SLT2, stronger effect = lower value
[10] = S. cerevisiae deletion strains, locus YHR079C, strain IRE1, stronger effect = lower value
[11] = S. cerevisiae deletion strains, locus YHR082C, strain KSP1, stronger effect = lower value
[12] = S. cerevisiae deletion strains, locus YHR087W, strain rtc3, stronger effect = lower value
[13] = S. cerevisiae deletion strains, locus YJL095W, strain BCK1, stronger effect = lower value
[14] = S. cerevisiae deletion strains, locus YJL187C, strain SWE1, stronger effect = lower value
[15] = S. cerevisiae deletion strains, locus YJR043C, strain POL32, stronger effect = lower value
[16] = S. cerevisiae deletion strains, locus YJR066W, strain TOR1, stronger effect = lower value
[17] = S. cerevisiae deletion strains, locus YJR075W, strain HOC1, stronger effect = lower value
[18] = S. cerevisiae deletion strains, locus YKL203C, strain TOR2, stronger effect = lower value
[19] = S. cerevisiae deletion strains, locus YLR039C, strain RIC1, stronger effect = lower value
[20] = S. cerevisiae deletion strains, locus YLR058C, strain SHM2 (second series), stronger effect = lower value
[21] = S. cerevisiae deletion strains, locus YLR085C, strain ARP6, stronger effect = lower value
[22] = S. cerevisiae deletion strains, locus YLR113W, strain HOG1, stronger effect = lower value
[23] = S. cerevisiae deletion strains, locus YLR262C, strain YPT6, stronger effect = lower value
[24] = S. cerevisiae deletion strains, locus YML094W, strain GIM5, stronger effect = lower value
[25] = S. cerevisiae deletion strains, locus YMR219W, strain ESC1, stronger effect = lower value
[26] = S. cerevisiae deletion strains, locus YMR263W, strain SAP30, stronger effect = lower value
[27] = S. cerevisiae deletion strains, locus YMR307W, strain GAS1, stronger effect = lower value
[28] = S. cerevisiae deletion strains, locus YNL153C, strain GIM3, stronger effect = lower value
[29] = S. cerevisiae deletion strains, locus YNL183C, strain NPR1, stronger effect = lower value
[30] = S. cerevisiae deletion strains, locus YNL207W, strain RIO2, stronger effect = lower value
[31] = S. cerevisiae deletion strains, locus YNL298W, strain CLA4 (second series), stronger effect = lower value
[32] = S. cerevisiae deletion strains, locus YNL322C, strain KRE1, stronger effect = lower value
[33] = S. cerevisiae deletion strains, locus YNR030W, strain Alg12, stronger effect = lower value
[34] = S. cerevisiae deletion strains, locus YOR119C, strain RIO1, stronger effect = lower value
[35] = S. cerevisiae deletion strains, locus YOR231W, strain MKK1, stronger effect = lower value
[36] = S. cerevisiae deletion strains, locus YPL055C, strain LGE1, stronger effect = lower value
[37] = S. cerevisiae deletion strains, locus YPL241C, strain CIN2, stronger effect = lower value
[38] = S. cerevisiae deletion strains, locus YPL256C, strain CLN2, stronger effect = lower value
[39] = S. cerevisiae deletion strains, locus YPR135W, strain CTF4, stronger effect = lower value
[40] = S. cerevisiae strains, strain wild type, stronger effect = lower value

Measured: normalized growth

S=C(NCc1ccco1)Nc1ccc(Oc2ccc(Cl)cc2)cc1
inactive: [1] 0.937 | [3] 0.933 | [4] 0.863 | [6] 1.04 | [8] 0.987 | [10] 1.07 | [11] 1.14 | [12] 0.919 | [13] 0.948 | [15] 0.926 | [16] 1.13 | [17] 0.95 | S. cerevisiae deletion strains, locus YKL171W, strain NNK1, stronger effect = lower value 1.06 | [18] 1.04 | [20] 0.979 | [22] 1.11 | [25] 0.97 | [28] 0.936 | [29] 1.04 | [30] 1.02 | [32] 0.998 | [34] 1 | [35] 0.944
0.247 (active) and 1.07 (inactive): [9]
active: [2] 0.868 | [5] 0.723 | [7] 0.915 | [14] 0.923 | [19] 0.41 | [21] 0.355 | [23] 0.463 | [24] 0.703 | [26] 0.85 | [27] 0.364 | S. cerevisiae deletion strains, locus YNL128W, strain TEP1, stronger effect = lower value 0.887 | [31] 0.652 | [33] 0.544 | [36] 0.641 | [37] 0.361 | [38] 1.27 [resistant] | [39] 0.505 | [40] 0.883

COc1cccc(NC(=S)NCc2ccco2)c1
inactive: [1] 0.979 | [2] 0.99 | [3] 1.03 | [4] 1.04 | [5] 0.979 | [7] 1.01 | [9] 0.88 | [12] 0.977 | [14] 0.984 | [15] 1.01 | [17] 1 | [19] 0.976 | [20] 0.984 | [21] 0.884 | [23] 0.97 | [24] 0.963 | [25] 0.992 | [26] 1.04 | [28] 1 | [31] 1.01 | [32] 0.994 | [33] 0.986 | [36] 0.976 | [37] 0.97 | [39] 0.956 | [40] 0.996

CCC(=O)Oc1ccc(NC(=S)NCCCO)cc1
inactive: [1] 1 | [2] 1 | [3] 0.998 | S. cerevisiae deletion strains, locus YDL134C, strain PPH21, stronger effect = lower value 0.992 | [4] 1 | [5] 1.01 | [7] 1 | [8] 1 | [9] 1.05 | [12] 0.999 | [14] 1 | [15] 1 | [17] 1.01 | [19] 0.996 | [20] 1 | [21] 1.04 | [23] 1 | [24] 1.04 | [25] 1 | [26] 1.01 | [27] 1.04 | [28] 1.01 | [31] 1.01 | [32] 1.01 | [33] 1.02 | S. cerevisiae deletion strains, locus YOL006C, strain TOP1, stronger effect = lower value 1.01 | [36] 1.01 | [37] 1.04 | [39] 1.22 | [40] 0.993

CC(Oc1ccc(Cl)cc1Cl)C(=O)NNC(=S)Nc1ccccc1 (centres undefined)
inactive: S. cerevisiae deletion strains, locus YAR019C, strain CDC15, stronger effect = lower value 0.983 | S. cerevisiae deletion strains, locus YBL105C, strain PKC1, stronger effect = lower value 0.978 | S. cerevisiae deletion strains, locus YBR135W, strain CKS1, stronger effect = lower value 0.982 | S. cerevisiae deletion strains, locus YBR136W, strain MEC1, stronger effect = lower value 0.98 | S. cerevisiae deletion strains, locus YBR160W, strain CDC28, stronger effect = lower value 0.975 | S. cerevisiae deletion strains, locus YDL017W, strain CDC7, stronger effect = lower value 0.986 | S. cerevisiae deletion strains, locus YDL028C, strain MPS1, stronger effect = lower value 0.977 | [3] 0.973 | S. cerevisiae deletion strains, locus YDL108W, strain KIN28, stronger effect = lower value 0.959 | S. cerevisiae deletion strains, locus YDL132W, strain cdc53, stronger effect = lower value 0.968 | S. cerevisiae deletion strains, locus YDL214C, strain PRR2, stronger effect = lower value 0.984 | S. cerevisiae deletion strains, locus YDR052C, strain DBF4, stronger effect = lower value 0.991 | S. cerevisiae deletion strains, locus YDR054C, strain cdc34, stronger effect = lower value 0.982 | S. cerevisiae deletion strains, locus YDR226W, strain ADK1, stronger effect = lower value 0.981 | S. cerevisiae deletion strains, locus YDR477W, strain SNF1, stronger effect = lower value 0.994 | S. cerevisiae deletion strains, locus YER123W, strain YCK3, stronger effect = lower value 0.983 | S. cerevisiae deletion strains, locus YER133W, strain GLC7, stronger effect = lower value 0.966 | S. cerevisiae deletion strains, locus YFL009W, strain cdc4, stronger effect = lower value 0.976 | S. cerevisiae deletion strains, locus YFL029C, strain CAK1, stronger effect = lower value 0.981 | S. cerevisiae deletion strains, locus YFR003C, strain YPI1, stronger effect = lower value 0.981 | S. cerevisiae deletion strains, locus YFR019W, strain FAB1, stronger effect = lower value 0.964 | S. cerevisiae deletion strains, locus YFR028C, strain CDC14, stronger effect = lower value 0.974 | S. cerevisiae deletion strains, locus YGR040W, strain KSS1, stronger effect = lower value 0.965 | [6] 0.982 | S. cerevisiae deletion strains, locus YGR092W, strain DBF2, stronger effect = lower value 0.905 | [9] 0.974 | [10] 1.01 | [11] 1.03 | S. cerevisiae deletion strains, locus YHR205W, strain SCH9, stronger effect = lower value 0.906 | S. cerevisiae deletion strains, locus YIL147C, strain SLN1, stronger effect = lower value 0.97 | [13] 0.927 | S. cerevisiae deletion strains, locus YJL128C, strain PBS2, stronger effect = lower value 0.943 | S. cerevisiae deletion strains, locus YJL157C, strain FAR1, stronger effect = lower value 0.973 | S. cerevisiae deletion strains, locus YJR016C, strain ILV3, stronger effect = lower value 0.971 | S. cerevisiae deletion strains, locus YJR066W, strain TOR1 (second series), stronger effect = lower value 0.94 | [16] 1.01 | S. cerevisiae deletion strains, locus YKL048C, strain ELM1, stronger effect = lower value 0.974 | S. cerevisiae deletion strains, locus YKL067W, strain YNK1, stronger effect = lower value 0.966 | S. cerevisiae deletion strains, locus YKL101W, strain HSL1, stronger effect = lower value 0.957 | S. cerevisiae deletion strains, locus YKL193C, strain SDS22, stronger effect = lower value 0.977 | [18] 1.02 | [22] 0.981 | S. cerevisiae deletion strains, locus YLR133W, strain CKI1, stronger effect = lower value 0.959 | S. cerevisiae deletion strains, locus YLR403W, strain SFP1, stronger effect = lower value 0.908 | S. cerevisiae deletion strains, locus YML070W, strain DAK1, stronger effect = lower value 0.98 | S. cerevisiae deletion strains, locus YMR001C, strain CDC5, stronger effect = lower value 0.981 | S. cerevisiae deletion strains, locus YMR205C, strain PFK2 (second series), stronger effect = lower value 0.968 | S. cerevisiae deletion strains, locus YMR277W, strain FCP1, stronger effect = lower value 0.98 | S. cerevisiae deletion strains, locus YNL006W, strain LST8, stronger effect = lower value 0.976 | S. cerevisiae deletion strains, locus YNL020C, strain ARK1, stronger effect = lower value 0.954 | S. cerevisiae deletion strains, locus YNL161W, strain CBK1, stronger effect = lower value 0.984 | [29] 1.01 | [30] 0.958 | S. cerevisiae deletion strains, locus YNL222W, strain SSU72, stronger effect = lower value 0.973 | S. cerevisiae deletion strains, locus YNL307C, strain MCK1 (second series), stronger effect = lower value 0.873 | S. cerevisiae deletion strains, locus YOL078W, strain AVO1, stronger effect = lower value 0.972 | S. cerevisiae deletion strains, locus YOL136C, strain PFK27, stronger effect = lower value 0.938 | S. cerevisiae deletion strains, locus YOR061W, strain CKA2, stronger effect = lower value 0.968 | [34] 1.03 | [35] 0.993 | S. cerevisiae deletion strains, locus YOR329C, strain SCD5, stronger effect = lower value 0.982 | S. cerevisiae deletion strains, locus YPL031C, strain PHO85, stronger effect = lower value 0.995 | S. cerevisiae deletion strains, locus YPL153C, strain RAD53, stronger effect = lower value 0.993 | S. cerevisiae deletion strains, locus YPL204W, strain HRR25, stronger effect = lower value 0.944 | S. cerevisiae deletion strains, locus YPL209C, strain IPL1, stronger effect = lower value 0.98 | [38] 1.12 | S. cerevisiae deletion strains, locus YPR025C, strain CCL1, stronger effect = lower value 0.978 | S. cerevisiae deletion strains, locus YPR106W, strain ISR1, stronger effect = lower value 0.977 | S. cerevisiae deletion strains, locus YPR111W, strain DBF20, stronger effect = lower value 0.961 | S. cerevisiae deletion strains, strain NNK1, stronger effect = lower value 0.973 | S. cerevisiae deletion strains, strain TSCII, stronger effect = lower value 0.983
